Test results: paper PMC4336329 (PLoS ONE, 2015)
The whole screen tested about 310,000 compounds, of which about 14,000 (4.5%) showed an effect of 50% or more. The effect is printed as a negative number. What follows is part of a selection rich in strong results, with near analogues and random picks from the rest.

biological target: human ether-à-go-go-related gene (hERG) potassium channel (human, UniProt Q12809); assay: primary screen, population patch clamp on CHO cells stably expressing hERG; higher = less effect of the substance
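Note: peak tail current of the secondary pulse compared with the same well before compound.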

Chain of human ether-à-go-go-related gene (hERG) potassium channel (Q12809 whole entry, looked up): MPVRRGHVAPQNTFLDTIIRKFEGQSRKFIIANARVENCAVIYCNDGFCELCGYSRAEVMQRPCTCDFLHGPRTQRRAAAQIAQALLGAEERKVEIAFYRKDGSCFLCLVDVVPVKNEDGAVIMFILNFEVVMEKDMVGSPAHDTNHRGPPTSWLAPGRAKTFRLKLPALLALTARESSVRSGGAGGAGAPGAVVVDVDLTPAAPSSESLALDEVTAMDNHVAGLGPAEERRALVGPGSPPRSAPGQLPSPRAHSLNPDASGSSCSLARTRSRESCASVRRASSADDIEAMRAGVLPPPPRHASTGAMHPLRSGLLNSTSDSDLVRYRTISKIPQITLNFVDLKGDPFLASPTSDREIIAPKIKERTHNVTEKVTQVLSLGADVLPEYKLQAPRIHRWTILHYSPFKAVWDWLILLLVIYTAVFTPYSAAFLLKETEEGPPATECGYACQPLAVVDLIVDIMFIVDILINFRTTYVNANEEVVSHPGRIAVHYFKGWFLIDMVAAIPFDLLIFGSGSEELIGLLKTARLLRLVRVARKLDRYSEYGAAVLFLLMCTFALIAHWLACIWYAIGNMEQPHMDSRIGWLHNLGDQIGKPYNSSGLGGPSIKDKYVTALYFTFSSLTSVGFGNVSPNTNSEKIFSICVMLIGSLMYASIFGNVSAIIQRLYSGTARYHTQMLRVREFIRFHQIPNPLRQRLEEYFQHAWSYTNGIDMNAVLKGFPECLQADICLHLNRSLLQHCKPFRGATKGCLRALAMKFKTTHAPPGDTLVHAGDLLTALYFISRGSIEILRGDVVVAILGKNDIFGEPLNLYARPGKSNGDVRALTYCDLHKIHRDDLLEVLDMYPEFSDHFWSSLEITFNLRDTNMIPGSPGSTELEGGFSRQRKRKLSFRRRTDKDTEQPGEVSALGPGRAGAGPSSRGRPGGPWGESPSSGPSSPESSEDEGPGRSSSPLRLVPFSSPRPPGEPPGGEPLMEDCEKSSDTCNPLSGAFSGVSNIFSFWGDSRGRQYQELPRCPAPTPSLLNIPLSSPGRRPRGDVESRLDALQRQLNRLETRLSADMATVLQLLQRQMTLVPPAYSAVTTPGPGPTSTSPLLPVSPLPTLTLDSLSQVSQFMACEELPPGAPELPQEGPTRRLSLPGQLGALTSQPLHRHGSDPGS

Row | Structure (SMILES) | hERG current change (%, negative = inhibition) at 10uM
1 | Cc1ccc(OCCOCCN2CCCCC2)c([N+](=O)[O-])c1.O=C(O)C(=O)O | -37.5%
2 | CCN(CC)C(=O)Cn1cc(C(=O)C(=O)N2CCN(c3ccc([N+](=O)[O-])cc3)CC2)c2ccccc21 | -65.8%
3 | CCn1c(SCC(=O)Nc2cc(C)on2)nnc1-c1ccc(S(=O)(=O)N2CCCC2)cc1 | -1.7%
4 | O=C1c2ccccc2-c2ncnc3c(N4CCOCC4)cc(N4CCOCC4)c1c23 | -60%
5 | FC(F)(F)c1cccc(N2CCN(c3ccc4nnc(-c5ccccc5)n4n3)CC2)c1 | -4.4%
6 | C=CCN(c1ccccc1)S(=O)(=O)c1cccc(C(=O)O)c1 | 16%
7 | O=C(CC1OC(=O)c2ccccc21)Nc1cc(S(=O)(=O)N2CCOCC2)ccc1OCC(F)(F)F (stereo not drawn) | -52.2%
8 | COc1ccc(OCC(=O)N2CC3(C)CC2CC(C)(C)C3)cc1 (stereo not drawn) | -21.2%
9 | CN1C(=O)OC(C)(CCc2ccccc2)C1(C)O (stereo not drawn) | 11.5%
10 | O=C(c1ccccc1)N1CCN(Cc2c[nH]c3ccccc23)CC1 | -16.4%
11 | CCn1c(CN2CCN(C(=O)c3ccco3)CC2)nc2c1c(=O)n(C)c(=O)n2C | -16.4%
12 | COc1ccccc1C(CNC(=O)c1ccc(NS(=O)(=O)c2ccc(F)c(C)c2)cc1)N(C)C (stereo not drawn) | -24.4%
13 | O=C(O)/C(=C\c1ccc(-c2ccccc2[N+](=O)[O-])o1)c1ccccc1 | 23.6%
14 | CN1CCN(CCOCCOc2c(Cl)cc(Cl)cc2Cl)CC1.O=C(O)C(=O)O | -26.9%
15 | Cc1ccc2c(c1)nnn2C1CCN(C(=O)C23CC4CC(CC(C4)C2)C3)CC1 | 1.11%
16 | Cc1nonc1NC(=O)CSc1nc2cc(Cl)ccc2c2c1CCCC2 | 2.15%
17 | Cc1ccc(Cn2c(Cc3ccccc3)nc3ccccc32)cc1 | -10.1%
18 | COc1cccc(-c2ccc3nnc(SCC(=O)N4CCOCC4)n3n2)c1 | -6.27%
19 | CC(C)OC(=O)/C(C#N)=C/c1cn(Cc2ccccc2)c2ccccc12 | -6.73%
20 | CC1CCN(C(=S)SCc2nc(N)nc(Nc3ccccc3)n2)CC1 | -2.72%
21 | Cc1cc(C)c2c(N)c3cccc(C)c3nc2n1 | -64.7%
22 | Cc1c(N2C(=O)c3ccc(Br)cc3C2=O)c(=O)n(-c2ccccc2)n1C | 3.45%
23 | COc1ccccc1N1CCN(C(=O)CCNC(=O)Cn2ccc3ccccc3c2=O)CC1 | 2.62%
24 | Cc1cc(C)c2c(CN3CCN(Cc4ccccc4)CC3)cc(=O)oc2c1C.Cl | -40.8%
25 | Cc1cc(=O)[nH]c(SCC(=O)N2CCCC(C)C2)n1 (stereo not drawn) | 11.3%
26 | CCOc1ccc(CSC(=N)N)cc1Cl.Cl | -15.2%
27 | Cc1ccc(CN2CC(C(=O)O)CC2=O)cc1 (stereo not drawn) | 6.55%

Row | Structure (SMILES) | hERG current change (%, negative = inhibition) at 10uM
28 | COc1ccc(N2CCN(C(=O)CCc3c[nH]c4ccccc34)CC2)cc1 | -10.2%
29 | O=C(CCNC(=O)c1ccc([N+](=O)[O-])cc1)Nc1cccc(S(=O)(=O)N2CCOCC2)c1 | -31.7%
30 | C=CCN1C(=O)NC(=O)/C(=C/c2ccc(OC)c(COc3ccc(NC(C)=O)cc3)c2)C1=O | 8.75%
31 | COc1ccc(CNCCC(c2ccccc2)C2CCOC(C)(C)C2)cc1 (stereo not drawn) | -52.1%
32 | Cc1ccc2nsnc2c1S(=O)(=O)N1CCN(C(=O)C2CCCO2)CC1 (stereo not drawn) | 2.61%
33 | Cc1ccccc1C(=O)Nc1ccnn1C1CCN(Cc2ccc(CO)o2)CC1 | -1.16%
34 | CCCCN(C)C(=O)CCC(=O)Nc1ccc2nc(N3CCN(C)CC3)cc(C)c2c1 | 11%
35 | N#CC1=C(SCC(=O)c2cc3ccccc3oc2=O)NC(=O)C(C#N)C12CCCC2 (stereo not drawn) | -54.5%
36 | COc1ccc(NC2C=CS(=O)(=O)C2)cc1 (stereo not drawn) | 0.937%
37 | CC(CN1CCCCC1)OC(=O)/C=C/c1ccccc1.Cl (stereo not drawn) | -71%
38 | CCN(CC)CCC(c1cc(OC)c(OC)c(OC)c1)c1c(OC)cc(OC)c2c(-c3ccccc3)cc(=O)oc12 (stereo not drawn) | -16.8%
39 | Fc1ccc(CNc2ccc(N3CCN(Cc4ccccc4)CC3)cc2)cc1 | -30.1%
40 | COc1ccc(C(C(=O)NC2CCCCC2)N(C(=O)c2ccco2)c2ccccc2C(C)=O)cc1OC (stereo not drawn) | 9.15%
41 | CCCCN(CCCNC(=O)C1CCN(S(=O)(=O)CC)CC1)c1ccccc1 | -51.1%
42 | CCn1c(SC)nnc1-c1nnc(SC)n1CC | -7.09%
43 | O=C(Cn1c(=O)c2cccn2c2cccnc21)NCCCN1CCN(c2ccc(F)cc2)CC1 | -76.4%
44 | CC(C)(C)c1ccc(NC(=O)COc2ccc(-n3ccnc3)cc2)cc1 | -56.5%
45 | O=C1c2cccc3cccc(c23)C(=O)N1CCN1CCN(CC(O)COc2ccccc2)CC1 (stereo not drawn) | -60%
46 | Cc1c(/C=N/NC(N)=O)c2ccccn2c1C(=O)c1ccc(F)cc1 | -5.23%
47 | CCOC(=O)C1(Cc2ccccc2)CCN(Cc2cnn(C(C)C)c2)CC1 | -28.7%
48 | COc1ccc(C(=O)N=C2SC3CS(=O)(=O)CC3N2c2ccccc2)cc1OC (stereo not drawn) | 11%
49 | COc1ccc(/C=C2\SC(=S)N(NS(=O)(=O)c3ccccc3)C2=O)c(OC)c1 | -33.1%
50 | O=C(NCc1csc2ccccc12)Nc1cc(Cl)cc(Cl)c1 | 13.6%
51 | O=C(c1cnn(C(=O)c2cccc(S(=O)(=O)N3CCOCC3)c2)c1)c1cc(Cl)cc(Cl)c1O | -44.5%
52 | COC(=O)c1ccccc1NC(=O)c1cc2n(n1)C(C(F)F)CC(C(F)F)N2 (stereo not drawn) | 14%
53 | COc1ccc(Cc2noc(CN3CCN(Cc4csc(C)n4)CC3)n2)cc1OC | 18.2%
54 | CCOC(=O)c1c(CN(CC)CC)oc2ccc(OC)cc12 | -61.9%
